The record followed here is PubChem BioAssay (EPA / NIEHS).

Read-out in assay [1]: Monokine induced gamma interferon (MIG), CXCL9 (gene 4283)
The assay can be described thus: BSK_3C_MIG: BioMAP Diversity Plus: 3C Assay for Monokine induced gamma interferon (MIG) Biomarker Activity (AID 2283021). Particulars: primary human endothelial cells (HUVEC); actives raise or lower the signal. In short, it runs like this: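 Endothelial primary cells (human umbilical vein) are dosed with test chemical in the 3C system. MIG levels are measured by ELISA at 24 h and fitted in both directions relative to DMSO.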

Assay [2] is described as follows: BSK_3C_SRB: Viability Assessment in the BioMAP Diversity Plus: 3C Assay (AID 2283023).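 Also: fitted both ways against DMSO so a hit may be signal rise or drop.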 Particulars: primary human endothelial cells (HUVEC). The gist of the method:
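Overt cytotoxicity is gauged in parallel confluent HUVEC cultures by SRB total-protein staining at the time of biomarker measurement, 24 h after dosing. Gain or loss of signal is fitted versus DMSO.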

Read-out in assay [3]: Matrix Metallopeptidase 1 (MMP1), MMP1 (gene 4312)
The assay can be described thus: BSK_BE3C_MMP1: BioMAP Diversity Plus: BE3C Assay for Matrix Metallopeptidase 1 (MMP1) Biomarker Activity (AID 2283024). Particulars: primary human bronchial epithelial cells; actives raise or lower the signal. In short, it runs like this: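 MMP1 signal, measured by ELISA after a 24 h chemical exposure of human primary bronchial epithelial cells, is analysed with bidirectional fitting using DMSO as negative control.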

Assay [4] can be described thus: BSK_3C_Vis: BioMAP Diversity Plus: 3C Assay for Morphology Visualization (AID 2283025).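 Also: fitted both ways so gain or loss versus DMSO counts.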 Particulars: primary human endothelial cells (HUVEC). The gist of the method:
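Morphology read by light microscopy serves as a background control for the multiplexed 3C assay in human umbilical vein endothelial cells, taken 24 h after dosing, with DMSO as the negative control and bidirectional curve fitting.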

Read-out in assay [5]: Pselectin, SELP (gene 6403)
The assay can be described thus: BSK_4H_Pselectin: BioMAP Diversity Plus: 4H Assay for Pselectin Biomarker Activity (AID 2283026). The settings on record: primary human endothelial cells (HUVEC); actives raise or lower the signal. The gist of the method:
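Endothelial primary cells (human umbilical vein) are dosed, incubated 24 h, and assayed for surface P-selectin by ELISA; responses in either direction are fitted relative to the DMSO negative control.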

A short description of assay [6]: BSK_4H_SRB: Viability Assessment in the BioMAP Diversity Plus: 4H Assay (AID 2283027).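 Also: cells exposed to compound for 24 h before staining.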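 As to AC50: curves fitted both ways versus DMSO so AC50 may be loss or gain.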 The settings on record: primary human endothelial cells (HUVEC). In short, it runs like this: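 HUVEC, 24 h post-dose; 10% TCA fix, 0.1% SRB stain, A560 nm. Total protein = overt cytotoxicity, parallel to biomarker read. Bidirectional fit vs DMSO baseline.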
The nature of assay [7]: BSK_BE3C_SRB: Viability Assessment in the BioMAP Diversity Plus: BE3C Assay (AID 2283028).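 As to AC50: fitted both ways so AC50 may mark signal gain or loss versus DMSO.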 The settings on record: primary human bronchial epithelial cells. The gist of the method:
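SRB total-protein staining (0.1%, after TCA fixation) of chemically dosed human bronchial epithelial primary cells at 24 h; DMSO serves as the negative control for bidirectional curve fitting.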

Read-out in assay [8]: Thrombomodulin, THBD (gene 7056)
Kind of assay: BSK_3C_Thrombomodulin: BioMAP Diversity Plus: 3C Assay for Thrombomodulin Biomarker Activity (AID 2283029). Particulars: primary human endothelial cells (HUVEC); actives raise or lower the signal. The gist of the method: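 Endothelial cells from umbilical vein are dosed with test chemical and incubated 24 h. Thrombomodulin is then quantified by ELISA, with DMSO serving as negative control and activity baseline.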

Read-out in assay [9]: Urokinase-type plasminogen activator receptor (uPAR), PLAUR (gene 5329)
The assay can be described thus: BSK_4H_uPAR: BioMAP Diversity Plus: 4H Assay for Urokinase-type plasminogen activator receptor (uPAR) Biomarker Activity (AID 2283030). Particulars: primary human endothelial cells (HUVEC); actives raise or lower the signal. In short, it runs like this: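 Endpoint derived via bidirectional curve fitting against DMSO baseline; readout was ELISA detection of uPAR on umbilical vein endothelial cells at 24 h post-treatment, with SRB-stained parallel cultures assessing cytotoxicity.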

Read-out in assay [10]: Vascular endothelial growth factor receptor 2 (Homo sapiens) (UniProt P35968)
Kind of assay: BSK_4H_VEGFRII: BioMAP Diversity Plus: 4H Assay for Vascular endothelial growth factor receptor 2 (VEGFR2) Biomarker Activity (AID 2283031). The settings on record: primary human endothelial cells (HUVEC); actives raise or lower the signal. In short, it runs like this: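 In this multiplexed HUVEC system, biomarker ELISA was performed after 24 h chemical exposure. Parallel SRB staining (TCA fixation, 560 nm) tracked cytotoxicity; DMSO served as baseline.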

Read-out in assay [11]: Human Leukocyte Antigen - DR isotype (HLADR), HLA-DRA (gene 3122)
The assay can be described thus: BSK_BE3C_HLADR: BioMAP Diversity Plus: BE3C Assay for Human Leukocyte Antigen - DR isotype (HLADR) Biomarker Activity (AID 2283032). The settings on record: primary human bronchial epithelial cells; actives raise or lower the signal. The gist of the method:
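Chemicals are dosed onto BE3C bronchial epithelial cultures of human origin and left 24 h. HLA-DR is then measured by ELISA, and the endpoint is fitted in both directions using DMSO as the activity baseline.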

Read-out in assay [12]: Vascular cell adhesion molecule 1 (VCAM1), VCAM1 (gene 7412)
Kind of assay: BSK_4H_VCAM1: BioMAP Diversity Plus: 4H Assay for Vascular cell adhesion molecule 1 (VCAM1) Biomarker Activity (AID 2283033).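 Also: cell-surface VCAM-1 protein measured by ELISA.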 Particulars: primary human endothelial cells (HUVEC); actives raise or lower the signal. The gist of the method:
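Chemicals are added to primary human umbilical vein endothelial cells. After 24 h, VCAM-1 levels are measured by ELISA. Values come from bidirectional fitting referenced to DMSO.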

Read-out in assay [13]: Interferon-gamma inducible Protein 10 (IP10), CXCL10 (gene 3627)
Kind of assay: BSK_BE3C_IP10: BioMAP Diversity Plus: BE3C Assay for Interferon-gamma inducible Protein 10 (IP10) Biomarker Activity (AID 2283034). The settings on record: primary human bronchial epithelial cells; actives raise or lower the signal. The gist of the method:
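IP-10 quantified by ELISA serves as the endpoint. Cells: primary human bronchial epithelium, read 24 h after compound addition. Activity is derived by bidirectional fitting with DMSO as negative control.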

Read-out in assay [14]: Monokine induced gamma interferon (MIG), CXCL9 (gene 4283)
Kind of assay: BSK_BE3C_MIG: BioMAP Diversity Plus: BE3C Assay for Monokine induced gamma interferon (MIG) Biomarker Activity (AID 2283035).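 Also: MIG protein measured by ELISA in BE3C cultures after 24 h of dosing.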 Particulars: primary human bronchial epithelial cells; actives raise or lower the signal. The gist of the method:
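Dose cells (human primary bronchial epithelial), incubate 24 h, quantify MIG by ELISA, then fit concentration–response in both directions relative to DMSO control.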

Read-out in assay [15]: Transforming growth factor beta 1 (TGFb1), TGFB1 (gene 7040)
Kind of assay: BSK_BE3C_TGFb1: BioMAP Diversity Plus: BE3C Assay for Transforming growth factor beta 1 (TGFb1) Biomarker Activity (AID 2283036;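 also: TGF-b1 protein level measured by ELISA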). The settings on record: primary human bronchial epithelial cells; actives raise or lower the signal. In short, it runs like this: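 Bronchial epithelial primary cells are treated with test chemical, then TGF-b1 is quantified by ELISA after 24 hours. Values derive from bidirectional fitting against DMSO, with cytotoxicity checked by SRB staining in parallel cultures.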

Read-out in assay [16]: Plasminogen activator inhibitor-1 (PAI1), SERPINE1 (gene 5054)
Kind of assay: BSK_BE3C_PAI1: BioMAP Diversity Plus: BE3C Assay for Plasminogen activator inhibitor-1 (PAI1) Biomarker Activity (AID 2283037). Particulars: primary human bronchial epithelial cells; actives raise or lower the signal. The gist of the method: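 Values derive from bidirectional fitting against DMSO baseline of PAI-1 levels, measured by ELISA in human bronchial epithelial cells 24 h after compound addition.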

Read-out in assay [17]: urokinase plasminogen activator (uPA), PLAU (gene 5328)
Kind of assay: BSK_BE3C_uPA: BioMAP Diversity Plus: BE3C Assay for urokinase plasminogen activator (uPA) Biomarker Activity (AID 2283038).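 Also: uPA protein level quantified by ELISA in cell cultures; uPA read one day after compound addition.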 Particulars: primary human bronchial epithelial cells; actives raise or lower the signal. The gist of the method: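 Using confluent primary human lung bronchial epithelial cultures, we dosed chemicals, waited 24 h, then ran a uPA ELISA, fitting bidirectionally against DMSO.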

Read-out in assay [18]: Urokinase-type plasminogen activator receptor (uPAR), PLAUR (gene 5329)
The assay can be described thus: BSK_BE3C_uPAR: BioMAP Diversity Plus: BE3C Assay for Urokinase-type plasminogen activator receptor (uPAR) Biomarker Activity (AID 2283039).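 Also: uPAR protein level measured by ELISA on the cells; cells exposed to compound for one day before measurement.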 The settings on record: primary human bronchial epithelial cells; actives raise or lower the signal. The gist of the method: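 Steps: dose human primary bronchial epithelial cells, incubate 24 h, measure uPAR by ELISA, then fit gain- or loss-of-signal response bidirectionally relative to DMSO.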

Read-out in assay [19]: Interleukin-6 (IL6), IL6 (gene 3569)
Kind of assay: BSK_CASM3C_IL6: BioMAP Diversity Plus: CASM3C Assay for Interleukin-6 (IL6) Biomarker Activity for (AID 2283040). Particulars: primary human coronary artery smooth muscle cells; actives raise or lower the signal.

Read-out in assay [20]: Tissue plasminogen activator (tPA), PLAT (gene 5327)
Kind of assay: BSK_BE3C_tPA: BioMAP Diversity Plus: BE3C Assay for Tissue plasminogen activator (tPA) Biomarker Activity (AID 2283041).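 Also: tPA level quantified by ELISA one day after compound addition.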 The settings on record: primary human bronchial epithelial cells; actives raise or lower the signal. The gist of the method: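 Gain- or loss-of-signal in tPA, measured by ELISA, derived by bidirectional fitting against DMSO. Cells: human primary bronchial epithelial; read at 24 h after chemical dosing.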

Active and inactive are the calls of the source. The calls were made as follows: active = hit-call score of the fitted dose curve at least 0.9, where 1 is the maximum; inactive = score below 0.9.

For orientation: AC50 means the concentration giving half of the maximal activity seen.

With `O=c1n(Cl)c(=O)n(Cl)c(=O)n1Cl`, the result in assay [1], in [2], in assay [3], in assay [4], in assay [5] and in [6] was inactive. Moreover, the result in assay [7], in assay [8], in assay [9], in [10], in [11] and in assay [12] was inactive. Also, the outcome in [13], in assay [14], in assay [15], in assay [16], in assay [17] and in [18] was inactive. In addition, the result in assay [19] and in [20] was inactive.
For the compound `Nc1c(Cl)c(Cl)nc(C(=O)O)c1Cl`, the outcome in assay [1], in assay [2], in assay [3], in assay [4], in assay [5] and in assay [6] was inactive. The result in assay [7], in assay [8], in assay [9], in assay [10], in assay [11] and in assay [12] was inactive. Also, the result in [13], in [14], in assay [15], in [16], in assay [17] and in [18] was inactive. The outcome in assay [19] and in assay [20] was inactive.
For the compound `N#Cc1c(Cl)cccc1Cl`, the result in assay [1], in assay [2], in assay [3], in assay [4], in [5] and in assay [6] was inactive. Further, the result in assay [7], in assay [8], in assay [9], in assay [10], in assay [11] and in assay [12] was inactive. Moreover, the outcome in [13], in assay [14], in [15], in assay [16], in assay [17] and in assay [18] was inactive. Also, the result in assay [19] and in assay [20] was inactive.
Consider `COc1cc(OC)nc(NC(=O)NS(=O)(=O)c2ncccc2OCC(F)(F)F)n1`, for which the result in assay [1], in [2], in [3], in assay [4], in [5] and in [6] was inactive. In addition, the outcome in [7], in [8], in [9], in assay [10], in assay [11] and in assay [12] was inactive. Besides, the result in [13], in assay [14], in assay [15], in [16], in assay [17] and in assay [18] was inactive. The result in assay [19] and in assay [20] was inactive.
On to `Cc1cc(C)nc(Nc2ccccc2)n1`, for which the outcome in assay [1], in assay [2], in assay [3], in assay [4], in assay [5] and in [6] was inactive. Moreover, the result in assay [7], in assay [8], in assay [9], in assay [10], in assay [11] and in [12] was inactive. Moreover, the result in assay [13], in assay [14], in [15], in assay [16], in assay [17] and in [18] was inactive. For the same compound, the result in assay [19] and in assay [20] was inactive.
Regarding `CSC(=O)c1c(C(F)F)nc(C(F)(F)F)c(C(=O)SC)c1CC(C)C`, the result in assay [1], in assay [8], in [10], in assay [11], in assay [12] and in assay [13] was inactive. Moreover, the outcome in [14], in [15], in assay [16], in assay [17], in assay [18] and in assay [20] was inactive. The AC50 is 14.6 µM (active) in assay [2]; 6.22 µM (active) in assay [3]; 13.7 µM (active) in [4]; 15 µM (active) in assay [5]; 25.7 µM (active) in [6]; 16.8 µM (active) in assay [7]. The AC50 in assay [19] is 3.97 µM (active).
